Rab9 prom act: activators of Rab9 promoter | Huh7 Rab9 promoter-luciferase reporter, luminescence, 24 h | Potency, µM (series often up to 9.22 µM), for the others: at the top dose activation, negative = inhibition, most hits filed as activators | 320,000 tested, 2.8% active; note: % of control where 0% means no effect; nearly all actives have a fitted effect of over 60% in size
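Luminescence from Amplite-detected luciferase (10 minutes, ambient) reports Rab9 promoter activation. Before that, stable Rab9-luciferase Huh7 cells (1500/well, reduced-serum OP-MEM I plus 10% FBS) were exposed to compound for 24 hours at 37C.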
FLuc modulator: counter-screen for miR-21 project: firefly luciferase inhibitors or activators | purified FLuc, Km substrates, luminescence inhibition | Potency, µM (series often up to 57.5 µM), without a hit: top-dose activity change, negative = inhibition, most hits filed as inhibitors | 360,000 tested, 6.9% active | AID 588342;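 note: plate controls were vehicle for no effect and reference inhibitor for full effect; nearly all actives have a fitted effect of over 55% in size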
Target sequence (P08659 whole entry, looked up): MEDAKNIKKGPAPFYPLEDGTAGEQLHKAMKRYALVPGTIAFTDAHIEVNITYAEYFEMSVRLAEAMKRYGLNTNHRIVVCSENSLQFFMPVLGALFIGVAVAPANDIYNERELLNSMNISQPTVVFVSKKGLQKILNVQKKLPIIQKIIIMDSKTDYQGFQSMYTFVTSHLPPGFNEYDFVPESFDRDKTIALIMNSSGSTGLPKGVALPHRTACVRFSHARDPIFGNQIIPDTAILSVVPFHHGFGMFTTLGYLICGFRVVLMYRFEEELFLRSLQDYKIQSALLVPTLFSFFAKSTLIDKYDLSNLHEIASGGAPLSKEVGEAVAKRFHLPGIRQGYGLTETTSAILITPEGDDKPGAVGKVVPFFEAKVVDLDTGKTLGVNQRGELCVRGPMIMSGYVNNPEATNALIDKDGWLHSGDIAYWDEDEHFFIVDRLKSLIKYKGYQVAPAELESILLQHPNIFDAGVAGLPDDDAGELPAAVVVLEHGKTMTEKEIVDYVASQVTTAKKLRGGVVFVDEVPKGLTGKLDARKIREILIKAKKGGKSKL
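Purified P. pyralis luciferase (10nM final) with 10uM D-luciferin and 10uM ATP (Km levels) in 50mM Tris acetate pH 7.5, 10mM Mg acetate, 0.01% Tween-20, 0.05% BSA; qHTS 6-point titration, ~60 µM downward; luminescence read.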
NPC1 promoter act: activates the NPC1 promoter | Huh7 NPC1 promoter luciferase reporter, 24 h | 320,000 tested, 2.4% active | AID 485313 | Potency, µM (series often up to 9.22 µM), inactives show top-dose activation, most hits filed as activators; note: % of control where 0% means no effect; nearly all actives have a fitted effect of over 60% in size
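Luciferase expression driven by the NPC1 promoter was measured in stably transfected Huh7 cells after a 24 h compound incubation, using a luciferase reagent and a luminescence read.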
ELG1 repair inh: blocks ELG1-dependent DNA repair in HEK293T cells | AID 504467 | 330,000 tested, 2.3% active | HEK293T ELG1-luciferase reporter, luminescence, 16 h; DNA damage induced by 5-fluorouridine | Potency, µM (top dose mostly 46.1 µM), for the others: top-dose activity change, negative = inhibition, usual class: inhibitors; note: % is set by controls: 0 for no effect and ±100 for the full control effect; nearly all actives have a fitted effect of over 55% in size
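Cells (2,000 per well) received 5-fluorouridine plus test compound or DMSO and were incubated 16 hr at 37 °C, 5% CO2. Luciferase activity was read by luminescence 30 min after ONE-Glo addition; signal suppression marked inhibition of damage-induced ELG1 function.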
ELG1 genotox: genotoxicity induction in ELG1-luciferase HEK293T cells. HEK293T ELG1-luciferase reporter, luminescence, 16 h. Potency, µM (titrated, usually from 46 µM), for inactives: top-dose activity change, positive = activation, usual class: activators. 330,000 tested, 1.3% active. AID 504466; note: % of control where 0% means no effect; nearly all actives have a fitted effect of over 60% in size
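DMSO vehicle served as control against compound-treated ELG1-luciferase HEK293T cells; exposure lasted 16 hr at 37 °C and 5% CO2, followed by ONE-Glo luminescence detection after 30 min.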
SMN2 splice up: increases expression of the SMN2 splice variant; HEK293 SMN2-luciferase splicing reporter, luminescence, 30-36 h; Potency, µM (doses to about 46.1 µM), for the others: at the highest dose activity change, positive = activation, usual class: activators; 210,000 tested, 2.8% active; AID 1458; note: % of control where 0% means no effect; nearly all actives have a fitted effect of over 55% in size
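HEK293 cells carry an SMN2 […]–luciferase reporter in which exon 7 inclusion puts luciferase in frame. Cells were plated 10-12 h before compound addition, then incubated 30-36 h at 37C. ONE-Glo luminescence was read; sodium butyrate at 4.5 mM final served as control.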
Numbers without * were called inactive; ? = inconclusive; . = not tested or not shown; ! = not confirmed by another sample; [ ] = remark or other dose. An excerpt weighted towards active compounds, which were near 9.2% of everything screened. Calls come from the whole dose curve; as a rule, active = well fitted curve in the direction sought with a large enough effect; inconclusive = small, poorly fitted or top-dose-only effect, or another doubt; inactive = no such curve, though single readings can be large; an effect the other way counts as inactive or inconclusive. Potency is the fitted concentration of half-maximal effect.

SMILES	Rab9 prom act	FLuc modulator	NPC1 promoter act	ELG1 repair inh	ELG1 genotox	SMN2 splice up
CCOCCCn1c(C)nc2c(c1=O)c1nc3ccccc3nc1n2-c1ccc2c(c1)OCCO2	13%	2%	-3%	?	-9%	.
CC(C)c1cnc2c(c1SCc1ccc([N+](=O)[O-])cc1)c(=O)n(C)c(=O)n2C	.	1%	.	.	.	.
CCOc1ccc(N=C2NN=C(c3cc(C)n(CC4CCCO4)c3C)CS2)cc1 (stereo not drawn)	?	13µM*	27%	1%	7%	27%
Cc1ccc2nc(Cl)c(/C=N/Nc3ccc(C(=O)O)cc3)cc2c1	0.45µM*	0.067µM*	0.32µM*	?	?	.
COC(=O)c1sccc1NC(=O)c1cccs1	1%	6%	-4%	-2%	2%	.
Cc1cc(C(=O)CSc2nncs2)c(C)n1-c1ccc2c(c1)OCO2	2.2µM*	19µM*	?	?	5%	-12%
Cc1cccc(N2CCN(C(=O)c3cc4n(n3)C(C(F)(F)F)CC(c3ccco3)N4)CC2)c1C (stereo not drawn)	-11%	1%	-2%	21µM*	-24%	0%
N/C(=N\OC(=O)CSc1ccccc1)c1ccccn1	27%	13µM*	27%	?	?	.
Nc1ccccc1SCC(=O)Nc1nccs1	-2%	-1%	-7%	18%	-3%	.
Cc1ccc2nc(-c3ccc(O)c(O)c3)cn2c1	8%	3.4µM*	?	?	?	.
Nc1nc2ccccc2n1C(=O)c1ccccc1	0.35µM*	0.76µM*	?	?	0.65µM*	1.6µM*
CC(=O)OCCN(CCCn1c(-c2ccncc2)nc2ccccc21)c1nc(CN2CCCCC2)cs1	0%	5%	-3%	2%	3%	.
CCc1nc2ccc(C(=O)O)cc2nc1CC	?	24µM*	?	?	?	-27%
S=C(N/N=C/c1ccccc1Cl)Nc1ccccc1	?	19µM*	?	11µM*	0%	28%
CC1=C(C(=O)Nc2ccc(C)cc2C)C(c2cccn2C)n2ncnc2N1 (stereo not drawn)	.	-3%	.	.	.	.
Cc1noc(C)c1-c1cc(NC2CC2)ncn1	.	.	.	.	.	15%
CCCCc1nc2cc(C(=O)N3CCCC(OCCC)C3)ccc2o1 (stereo not drawn)	?	17µM*	?	?	?	.
Cc1sc2ncnc(NCC(c3ccccc3)N(C)C)c2c1C (stereo not drawn)	-11%	-1%	2%	-3%	-2%	.
O=C(Nc1cccs1)Nc1ccccc1Cl	22%	27µM*	14%	25%	?	-56%
COC(=O)Nc1nc2ccc(SC(C)C)cc2[nH]1	16%	?	20%	?	5.8µM*	?
CCOC(=O)c1c(NC(=O)COc2ccc(OC)cc2)sc(C(=O)N(CC)CC)c1C	.	-12%	.	.	.	-41%
COc1ccc2nc(N(Cc3cccnc3)C(=O)c3ccc(Cl)cc3)sc2c1	.	-12%	.	.	.	.
C/C(=N\NC(=O)c1ccccc1)c1c(C)[nH]n(-c2ccccc2)c1=O	-20%	-13%	-25%	?	4%	.
Cc1cc(C)cc(Nc2cc(C(=O)NC3CCC(C)CC3)c3ccccc3n2)c1 (stereo not drawn)	.	-8%	.	.	.	27%
CCc1cc(C(=O)NC(C)c2ccccc2)no1 (stereo not drawn)	.	2%	.	.	.	-2%
SMILES	Rab9 prom act	FLuc modulator	NPC1 promoter act	ELG1 repair inh	ELG1 genotox	SMN2 splice up
CCc1ccccc1NC(=O)N1CCc2ccccc2C1	20%	-16%	-1%	?	15%	.
O=C(COc1ccccc1F)Nc1ccc2nc(SCC(=O)N3CCOCC3)sc2c1	.	21µM*	.	.	.	.
NC(=O)c1ccc2nc(NC(=O)c3ccc(N)cc3)sc2c1	?	3µM*	?	?	16%	?
CC1(C)CC2CC(C)(CN2/C=N/c2sc3c(c2C#N)CC(C)(C)NC3(C)C)C1 (stereo not drawn)	-13%	0%	4%	23µM*	-1%	.
COc1ccc(OCc2cc(C(=O)NC(C)Cc3cnccn3)no2)c(Cl)c1 (stereo not drawn)	?	19µM*	?	?	?	.
CCOC(=O)c1ccc(NC(=O)CCc2c(C)nc3c(c(C)nn3-c3ccccc3)c2C)cc1	.	-1%	.	.	.	5%
Cc1ccccc1N1CCN(C2CCCN(C(=O)CCc3c(C)noc3C)C2)CC1 (stereo not drawn)	-1%	3%	-1%	?	-20%	.
COc1ccc(NC(=O)C2CCCO2)c(OC)c1 (stereo not drawn)	17%	-2%	-1%	5%	0%	.
COc1ccc(NC(=O)Nc2ccccc2F)cc1Cl	1.4µM*	?	1.8µM*	?	5.2µM*	10µM*
CCOc1ccc(NC(=O)c2ccc3[nH]c(C)c(C)c3c2)cc1	.	13µM*	.	.	.	.
Cc1ccc(-c2cc(C(F)(F)F)n3nc(-c4ccc(Cl)cc4)cc3n2)cc1	.	2%	.	.	.	-5%
Cc1ccc(NS(=O)(=O)c2cccc(C(=O)NCC3CCCO3)c2)cc1 (stereo not drawn)	-2%	0%	-2%	21%	-6%	.
COC(=O)c1ccc(NC(=S)Nc2ccccc2)cc1	16%	?	16%	25%	?	-40%
COCCNC(=O)/C(C#N)=C/c1cc(C)n(C2CCCCC2)c1C	0.79µM*	3µM*	1.8µM*	?	1%	6.3µM*

Screens as filed in PubChem BioAssay.
